# Where “and” joins values, the source holds several entries; their conditions need not be identical. Equal entries are not always repeated.
# Tests used:
# Assay in all cases: growth inhibition (% activity, log2 RLU normalised to DMSO / staurosporine); higher = more growth inhibition
# Conditions in all cases: 33 µM
# DIPGX29 = system: DIPGX29 (H3.3 K27M diffuse intrinsic pontine glioma line)
# Summary of the method: (§1)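 For each approved drug, the growth-inhibition value is the replicate median of per-plate normalised CellTiter-Glo data. Luminescence was log2-transformed and expressed as % activity between solvent and positive control wells. Drugs were applied in triplicate at a single final concentration of about 33 μM for 7 days at 37 °C, 5% CO2 to pHGG cell lines and H9-derived neural stem cells.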
# DIPGX37 = system: DIPGX37 (H3.3 K27M diffuse intrinsic pontine glioma line)
# Summary of the method: as §1
# DIPGX7 = system: DIPGX7 (H3.3 K27M diffuse intrinsic pontine glioma line)
# Summary of the method: as §1
# DIPGX9 = system: DIPGX9 (diffuse intrinsic pontine glioma line)
# Summary of the method: as §1
# HGGX39 = system: HGGX39 (paediatric high-grade glioma line)
# Summary of the method: as §1
# HGGX6 = system: HGGX6 (H3.3 G34R paediatric high-grade glioma line)
# Summary of the method: as §1
# HNSC = system: HNSC
# Summary of the method: as §1
# SUDIPGIV = system: SUDIPGIV (diffuse intrinsic pontine glioma line)
# Summary of the method: as §1
# SUDIPGVI = system: SUDIPGVI (diffuse intrinsic pontine glioma line)
# Summary of the method: as §1
# SUDIPGXIII = system: SUDIPGXIII (diffuse intrinsic pontine glioma line)
# Summary of the method: as §1
SMILES,growth inhibition (DIPGX29),growth inhibition (DIPGX37),growth inhibition (DIPGX7),growth inhibition (DIPGX9),growth inhibition (HGGX39),growth inhibition (HGGX6),growth inhibition (HNSC),growth inhibition (SUDIPGIV),growth inhibition (SUDIPGVI),growth inhibition (SUDIPGXIII)
CC(NC(=O)Cc1cc(F)cc(F)c1)C(=O)NC(C(=O)OC(C)(C)C)c1ccccc1 (stereo not given),0.109%,-1.56%,0.0172%,0.631%,1.42%,1.3%,1.25%,-6.22%,-0.444%,0.458%
CC(=O)O[C@]1(C(C)=O)CC[C@H]2[C@@H]3C=C(C)C4=CC(=O)CC[C@]4(C)[C@H]3CC[C@@]21C,0.869%,1.56%,2.71%,1.56%,-0.284%,-3.03%,-2.32%,-1.52%,-0.924%,1.41%
CC(C)(Sc1cc(C(C)(C)C)c(O)c(C(C)(C)C)c1)Sc1cc(C(C)(C)C)c(O)c(C(C)(C)C)c1,-2%,-0.535%,-0.766%,-0.47%,-0.682%,-1.24%,1.54%,-1.38%,-2.9%,1.85%
COc1ccccc1N1CCN(CCCNc2cc(=O)n(C)c(=O)n2C)CC1,-0.448%,2.3%,-0.071%,0.0185%,0.367%,0.543%,0.25%,-1.07%,-1.77%,1.17%
CC[C@H](C)[C@H](N)C1=N[C@H](C(=O)N[C@@H](CC(C)C)C(=O)N[C@H](CCC(=O)O)C(=O)N[C@H](C(=O)N[C@H]2CCCCNC(=O)[C@H](CC(N)=O)NC(=O)[C@@H](CC(=O)O)NC(=O)[C@H](Cc3cnc[nH]3)NC(=O)[C@@H](Cc3ccccc3)NC(=O)[C@H]([C@@H](C)CC)NC(=O)[C@@H](CCCN)NC2=O)[C@@H](C)CC)CS1,0.716%,-3.59%,2.09%,-0.221%,2.77%,-1.08%,1.3%,0.589%,-1.54%,-1.26%
O=C(Nc1ccccc1)c1ccccc1O,-0.176%,2.96%,0.467%,-0.488%,3.96%,0.186%,1.7%,5.1%,-0.592%,1.74%
COC(=O)C1=C(C#N)NC(C)=C(C(=O)OC(C)C)C1c1cccc([N+](=O)[O-])c1 (stereo not given),-1.9%,-0.628%,-0.445%,-1.03%,-1.34%,-3.12%,5%,-1.37%,-1.47%,1.7%
Cc1ccc(C(=O)c2cc(O)c(O)c([N+](=O)[O-])c2)cc1,-4.7%,-1.02%,-1.81%,-2.4%,-1.44%,-3.36%,0.397%,-4.56%,-2.71%,1.37%
O=C1c2ccccc2C(=O)C1c1ccccc1,-0.501%,-1.03%,-0.877%,-0.146%,1.52%,0.118%,-1.43%,0.701%,0.683%,0.357%
COc1ccc(CN2CCN(C(c3ccc(F)cc3)c3ccc(F)cc3)CC2)c(OC)c1OC,3.37%,4.29%,2.14%,3.16%,7.88%,4.43%,7.5%,2.85%,3.72%,-11.1%
CCOC(=O)[C@H](CCc1ccccc1)N[C@H]1CCCN2CCC[C@@H](C(=O)O)N2C1=O,2.06%,3.84%,3.15%,2.7%,2.78%,1.01%,9.63%,0.443%,4.92%,-0.861%
C[C@]12C=CC(=O)C=C1CC[C@@H]1[C@@H]2C(=O)C[C@@]2(C)[C@H]1CC[C@]2(O)C(=O)CO,-2.83%,-1.18%,-0.368%,-2.35%,-1.89%,-3.12%,-4.28%,-3.78%,-6.66%,1.72%
CN(C)CC/C=C1/c2ccccc2COc2ccc(CC(=O)O)cc21,1.93%,3.18%,2.2%,2.77%,2.27%,2.49%,-0.124%,-0.355%,2.4%,0.825%
COc1ccc2cc([C@H](C)C(=O)O)ccc2c1,-0.22%,-1.1%,-0.43%,0.193%,-0.312%,0.298%,0.9%,-2.72%,0.358%,0.579%
Nc1nc(Cl)nc2c1ncn2[C@@H]1O[C@H](CO)[C@@H](O)[C@@H]1F,14.6%,9.43%,17.6%,43.6%,20%,12.5%,64.4%,45%,2.3%,14.3%
O=C1CN2Cc3c(ccc(Cl)c3Cl)N=C2N1,-0.095%,-0.968%,-0.492%,0.847%,3.51%,9.62%,-2.73%,-0.36%,0.709%,-4.79%
CN1CCC(OC(c2ccccc2)c2ccccc2)CC1,1.96%,3.9%,1.96%,0.713%,4.23%,2.61%,2.96%,1.77%,3.73%,-1.75%
Clc1ccc(C(Cn2ccnc2)OCc2ccc(Sc3ccccc3)cc2)c(Cl)c1 (stereo not given),2.76%,0.833%,2.5%,4.7%,11.8%,8.32%,14%,11.4%,2.82%,5.1%
NS(=O)(=O)c1cc(Cl)c(Cl)c(S(N)(=O)=O)c1,-2.92%,-0.619%,1.34%,-2.39%,-1.33%,-5.6%,21.2%,-2.27%,-8.85%,2.33%
Cc1ccccc1C(OCCN(C)C)c1ccccc1 (stereo not given),-0.515%,0.826%,-0.00592%,1.44%,2.28%,1.66%,-1.91%,0.0322%,0.905%,1.58%
Cn1nnc2c(C(N)=O)ncn2c1=O,-1.97%,0.303%,-1.33%,-1.07%,-1.58%,-0.426%,9.79%,-4.09%,0.031%,-1.62%
COC(=O)[C@H](Cc1ccccc1)NC(=O)[C@@H](N)CC(=O)O,-2.32%,-1.81%,-2.17%,-2.28%,-1.24%,0.801%,-5.7%,-2.58%,-1.43%,-6.7%

SMILES,growth inhibition (DIPGX29),growth inhibition (DIPGX37),growth inhibition (DIPGX7),growth inhibition (DIPGX9),growth inhibition (HGGX39),growth inhibition (HGGX6),growth inhibition (HNSC),growth inhibition (SUDIPGIV),growth inhibition (SUDIPGVI),growth inhibition (SUDIPGXIII)
COCCOC(=O)C1=C(C)NC(C)=C(C(=O)OC(C)C)C1c1cccc([N+](=O)[O-])c1 (stereo not given),-0.32%,0.964%,-0.466%,0.313%,1.43%,-1.47%,2.29%,0.263%,1.28%,2.89%
N#Cc1ccc(C(c2ccc(C#N)cc2)n2cncn2)cc1,-0.88%,0.114%,-0.157%,-0.262%,-0.621%,-0.866%,0.581%,-0.66%,1.28%,1.04%
Cn1c(=O)c2c(ncn2CC2OCCO2)n(C)c1=O,0.735%,3.27%,0.989%,0.338%,4.64%,-0.428%,12.2%,2.59%,1.02%,0.38%
O=C1c2c(O)ccc(O)c2C(=O)c2c(NCCNCCO)ccc(NCCNCCO)c21,62.2%,58.9%,59.1%,55.9%,61.6%,59%,62.7%,59.9%,35.8%,39.8%
Cc1ccc(NC(=O)c2ccc(CN3CCN(C)CC3)cc2)cc1Nc1nccc(-c2cccnc2)n1,4.56% and 0.376%,3.89% and 0.0929%,5.28% and 3.03%,2.43% and -0.42%,8.41% and 4.83%,5.52% and -1.5%,3.25% and -0.323%,4.42% and 1.82%,4.93% and -0.526%,-15.8% and 0.752%
CCOC(=O)[C@H](CCc1ccccc1)N[C@@H](C)C(=O)N1C(=O)N(C)C[C@H]1C(=O)O,-1.26%,0.599%,-0.344%,-0.304%,-1.03%,-1.84%,1.56%,-1.04%,-1.53%,1.71%
OCCN(CCO)c1nc(N2CCCCC2)c2nc(N(CCO)CCO)nc(N3CCCCC3)c2n1,-2.31%,-0.429%,-1.26%,-0.332%,2.38%,1.04%,-0.178%,-1.52%,-2.93%,1.36%
CCCN(CCC)S(=O)(=O)c1ccc(C(=O)O)cc1,-1.26%,2.49%,0.672%,0.0871%,1.02%,-3.52%,8.98%,1.56%,-6.21%,0.262%
Cc1cccc(C)c1OCC(=O)N[C@@H](Cc1ccccc1)[C@@H](O)C[C@H](Cc1ccccc1)NC(=O)[C@H](C(C)C)N1CCCNC1=O,-0.115%,1.21%,-0.846%,1.07%,-0.0767%,1.3%,0.148%,-2.8%,-1.16%,-0.606%
CCOC(=O)[C@H](CCc1ccccc1)N[C@H]1CCc2ccccc2N(CC(=O)O)C1=O,-0.274%,-0.666%,0.62%,-1.51%,-0.668%,-3.48%,0.9%,-2.69%,-7.43%,-0.0284%
O=C(O)C1(C(=O)O)CCC1.[NH2-].[NH2-].[Pt+2],-2.53%,0.00905%,-1.49%,-0.992%,-2.69%,-4.21%,4.08%,-3.4%,-3.41%,-0.0982%
CCN1CCN(c2cc3c(cc2F)c(=O)c(C(=O)O)cn3C2CC2)CC1,-0.107%,1.21%,0.805%,1.48%,4.31%,-0.135%,1.17%,1.5%,1.16%,-0.234%
COC(=O)Nc1nc2cc(Sc3ccccc3)ccc2[nH]1,6.86%,10.3%,8.12%,9.42%,10.7%,10.1%,77%,10.8%,4.78%,3.48%
CN(C)CCN(Cc1cccs1)c1ccccn1,1.96%,3.64%,1.81%,0.429%,5.09%,1.78%,2.78%,0.871%,3.63%,0.391%
C[C@]12C=CC(=O)C=C1CC[C@@H]1[C@@H]2[C@@H](O)C[C@@]2(C)[C@H]1CC[C@]2(O)C(=O)CO,0.548%,0.082%,-0.697%,2.79%,1.22%,-0.621%,1.3%,-0.906%,1.51%,0.983%
CCCCCCCCOc1ccccc1C(=O)Nc1ccc(C(=O)OCC[N+](C)(CC)CC)cc1,1.1%,-1.75%,3.53%,2.15%,53.7%,10.8%,1.89%,4.07%,-1.27%,2.78%
Clc1ccc(COC(Cn2ccnc2)c2ccc(Cl)cc2Cl)cc1 (stereo not given),1.53%,4.62%,0.954%,4%,9.31%,8.25%,7.53%,11.7%,1.21%,7.66%
O=C(NCCN1CCOCC1)c1ccc(Cl)cc1,0.0777%,-0.588%,-0.129%,-0.472%,-0.0669%,-0.698%,-1.63%,-0.786%,-1.17%,0.934%
NC(=O)CC[C@H](N)C(=O)O,-1.66%,0.802%,-0.27%,0.17%,-0.498%,-1.45%,-2.34%,-1.24%,1.4%,-0.384%
CCCc1ncc(C[n+]2ccccc2C)c(N)n1,-4.8%,-1.21%,-0.627%,-2.23%,-2.8%,-3.52%,7.92%,-2.86%,-5.24%,0.241%
CC(C)Cc1ccc(C(C)C(=O)O)cc1 (stereo not given),0.835% and -0.392%,2.64% and 0.0742%,2.15% and 0.0236%,1.07% and 0.0197%,2.25% and -0.715%,1.92% and 1.49%,-0.67% and 0.218%,-1.49% and -4.48%,2.09% and 0.812%,-0.0501% and 0.956%
